Test results as given in PubChem BioAssay (EPA / NIEHS).
Activity calls are given as the source filed them. Rule for the calls: active = hit-call score of the fitted dose curve at least 0.9, where 1 is the maximum; inactive = score below 0.9.

Key:
[1] = read-out: Tumor necrosis factor receptor superfamily member 6 (Homo sapiens) (UniProt P25445); experiment: LTEA_HepaRG_FAS: Life Technologies and Expression Analysis (LTEA) Assay for Fas cell surface death receptor (FAS) using HepaRG (AID 2283447); settings: mRNA level, 48 h; actives raise or lower the signal
How it was run: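 Differentiated human HepaRG cells, pre-cultured 48 h, were exposed in duplicate for 48 h to 8-point half-log concentrations (top 100 uM, 0.5% DMSO) in serum-free induction medium; FAS mRNA measured by qRT-PCR, normalized to ACTB/GAPDH/POLR2A, bidirectional fit versus DMSO.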

[2] = read-out: Cyclin D2 (CCND2), CCND2 (gene 894); experiment: LTEA_HepaRG_CCND2: Life Technologies and Expression Analysis (LTEA) Assay for Cyclin D2 (CCND2) using HepaRG (AID 2283449); settings: mRNA level, 48 h; actives raise or lower the signal;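 note: CCND2 transcript measured by TaqMan qRT-PCR and normalised to three housekeeping genes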
How it was run: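 In this HepaRG study, an eight-point concentration series (max 100 uM, 0.5% DMSO) is applied for 48 h. CCND2 mRNA change is derived by qRT-PCR normalised to ACTB, GAPDH and POLR2A.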

[3] = read-out: Cyclin Dependent Kinase Inhibitor 1A (CDKN1A), CDKN1A (gene 1026); experiment: LTEA_HepaRG_CDKN1A: Life Technologies and Expression Analysis (LTEA) Assay for Cyclin Dependent Kinase Inhibitor 1A (CDKN1A) using HepaRG (AID 2283450); settings: mRNA level, 48 h; actives raise or lower the signal
How it was run: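 Cryopreserved HepaRG cells were plated and cultured 48 h, then switched to serum-free induction medium. Chemicals (eight half-log concentrations, top 100 uM, 0.5% DMSO) were applied for 48 h. Lysates underwent qRT-PCR for CDKN1A with housekeeping normalization.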

[4] = read-out: Cyclin D1 (CCND1), CCND1 (gene 595); experiment: LTEA_HepaRG_CCND1: Life Technologies and Expression Analysis (LTEA) Assay for Cyclin D1 (CCND1) using HepaRG (AID 2283451); settings: mRNA level, 48 h; actives raise or lower the signal
How it was run: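 Human liver HepaRG line; 48 h dosing, 8 conc. ≤100 uM, 0.5% DMSO; TaqMan qRT-PCR mRNA, 3 housekeeping genes; bidirectional curve fit vs DMSO.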

[5] = read-out: flavin-containing dimethylaniline monooxygenases 3 (FMO3), FMO3 (gene 2328); experiment: LTEA_HepaRG_FMO3: Life Technologies and Expression Analysis (LTEA) Assay for flavin-containing dimethylaniline monooxygenases 3 (FMO3) using HepaRG (AID 2283453); settings: mRNA level, 48 h; actives raise or lower the signal;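 for AC50: FMO3 transcript by TaqMan qRT-PCR normalized to ACTB GAPDH and POLR2A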
How it was run: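 Eight-point concentration-response in serum-free HepaRG cultures (top 100 uM, 0.5% DMSO, 48 h). Read-out: FMO3 mRNA level normalized to three endogenous control genes, fitted bidirectionally versus vehicle.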

[6] = read-out: Cytochrome P450 (CYP1A1), CYP1A1 (gene 1543); experiment: LTEA_HepaRG_CYP1A1: Life Technologies and Expression Analysis (LTEA) Assay for Cytochrome P450 (CYP1A1) using HepaRG (AID 2283454); settings: mRNA level, 48 h; actives raise or lower the signal
How it was run: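 Induction of CYP1A1 mRNA in a human hepatic cell line was measured 48 h after dosing, with 1 mM phenobarbital as induction positive control and 0.5% DMSO vehicle as baseline for bidirectional curve fitting.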

[7] = read-out: CFLAR gene, CFLAR (gene 8837); experiment: LTEA_HepaRG_CFLAR: Life Technologies and Expression Analysis (LTEA) Assay for CFLAR gene using HepaRG (AID 2283455); settings: mRNA level, 48 h; actives raise or lower the signal
How it was run: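 Gain- or loss-of-signal changes in CFLAR transcript were fitted bidirectionally relative to 0.5% DMSO. Cells (HepaRG, duplicate wells) were dosed for 48 h across eight half-log concentrations topping at 100 uM; quantitation by TaqMan qRT-PCR.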

[8] = read-out: Forkhead box O1 (FOXO1), FOXO1 (gene 2308); experiment: LTEA_HepaRG_FOXO1: Life Technologies and Expression Analysis (LTEA) Assay for Forkhead box O1 (FOXO1) using HepaRG (AID 2283456); settings: mRNA level, 48 h; actives raise or lower the signal
How it was run: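 Using one lot of HepaRG hepatic cells kept in 0.5% DMSO, the team applied test chemicals in duplicate, half-log dilutions from 100 uM, for 48 h. Expression, normalised to ACTB/GAPDH/POLR2A, was compared with vehicle in either direction.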

[9] = read-out: growth arrest and DNA damage 45 (GADD45A), GADD45A (gene 1647); experiment: LTEA_HepaRG_GADD45A: Life Technologies and Expression Analysis (LTEA) Assay for growth arrest and DNA damage 45 (GADD45A) using HepaRG (AID 2283458); settings: mRNA level, 48 h; actives raise or lower the signal
How it was run: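 Eight-point concentration-response in HepaRG cells: 48 h chemical exposure, 0.5% DMSO vehicle, top dose 100 uM. Normalized qRT-PCR mRNA readout with bidirectional fitting relative to DMSO.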

[10] = read-out: Forkhead box O3 (FOXO3), FOXO3 (gene 2309); experiment: LTEA_HepaRG_FOXO3: Life Technologies and Expression Analysis (LTEA) Assay for Forkhead box O3 (FOXO3) using HepaRG (AID 2283459); settings: mRNA level, 48 h; actives raise or lower the signal
How it was run: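 Gene-expression endpoint: FOXO3 transcript level by qRT-PCR in HepaRG cultures treated 48 h with chemicals up to 100 uM (half-log, 0.5% DMSO vehicle).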

[11] = read-out: ABC Transporter (ABCB1), ABCB1 (gene 5243); experiment: LTEA_HepaRG_ABCB1: Life Technologies and Expression Analysis (LTEA) Assay for ABC Transporter (ABCB1) using HepaRG (AID 2283460); settings: mRNA level, 48 h; actives raise or lower the signal
How it was run: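 Human liver HepaRG line treated 48 h with up to 100 uM compound (eight half-log points, 0.5% DMSO); ABCB1 mRNA change fitted bidirectionally against DMSO controls.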

[12] = read-out: growth arrest and DNA damage 45 (GADD45B), GADD45B (gene 4616); experiment: LTEA_HepaRG_GADD45B: Life Technologies and Expression Analysis (LTEA) Assay for growth arrest and DNA damage 45 (GADD45B) using HepaRG (AID 2283461); settings: mRNA level, 48 h; actives raise or lower the signal
How it was run: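 Values are bidirectional concentration-response fits against 0.5% DMSO controls. Underlying data: qRT-PCR mRNA levels in human HepaRG liver cells treated 48 h in serum-free induction medium, eight concentrations topping at 100 uM.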

[13] = read-out: ABC Transporter (ABCC3), ABCC3 (gene 8714); experiment: LTEA_HepaRG_ABCC3: Life Technologies and Expression Analysis (LTEA) Assay for ABC Transporter (ABCC3) using HepaRG (AID 2283462); settings: mRNA level, 48 h; actives raise or lower the signal
How it was run: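 Differentiated HepaRG liver cells receive test chemicals at eight concentrations (max 100 uM) for 48 h. Expression of ABCC3 is quantified by qRT-PCR against ACTB, GAPDH and POLR2A, and activity is fitted in both directions against the DMSO control.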

[14] = read-out: ABC Transporter (ABCB11), ABCB11 (gene 8647); experiment: LTEA_HepaRG_ABCB11: Life Technologies and Expression Analysis (LTEA) Assay for ABC Transporter (ABCB11) using HepaRG (AID 2283463); settings: mRNA level, 48 h; actives raise or lower the signal
How it was run: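 Using HepaRG cultures held in 0.5% DMSO, chemicals were tested at half-log dilutions from 100 uM for 48 h. Induction or suppression of ABCB11 mRNA, normalized to ACTB, GAPDH and POLR2A, was fitted bidirectionally against vehicle.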

[15] = read-out: ABC Transporter (ABCC2), ABCC2 (gene 1244); experiment: LTEA_HepaRG_ABCC2: Life Technologies and Expression Analysis (LTEA) Assay for ABC Transporter (ABCC2) using HepaRG (AID 2283464); settings: mRNA level, 48 h; actives raise or lower the signal
How it was run: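 Gene expression of ABCC2 was determined by qRT-PCR in HepaRG cells exposed 48 h to chemicals (highest 100 uM, half-log dilutions). Activity was fitted in both directions relative to 0.5% DMSO vehicle.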

[16] = read-out: Broad substrate specificity ATP-binding cassette transporter ABCG2 (Homo sapiens) (UniProt Q9UNQ0); experiment: LTEA_HepaRG_ABCG2: Life Technologies and Expression Analysis (LTEA) Assay for ABC Transporter (ABCG2) using HepaRG (AID 2283465); settings: mRNA level, 48 h; actives raise or lower the signal
How it was run: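 Gene expression of ABCG2 in HepaRG liver cells is quantified by qRT-PCR following 48 h exposure across an eight-point series topping at 100 uM. Values come from bidirectional fitting relative to DMSO vehicle.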

[17] = read-out: ATP-citrate lyase (ACLY), ACLY (gene 47); experiment: LTEA_HepaRG_ACLY: Life Technologies and Expression Analysis (LTEA) Assay for ATP-citrate lyase (ACLY) using HepaRG (AID 2283466); settings: mRNA level, 48 h; actives raise or lower the signal
How it was run: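 ACLY expression changes in human HepaRG liver cells are quantified by qRT-PCR after 48 h exposure to test chemicals (maximum 100 uM, half-log steps). Values are fitted in both directions relative to 0.5% DMSO vehicle.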

[18] = CEETOX_H295R_TESTO: CeeTox H295R High-throughput Steroidogenesis Assay for Testosterone (TESTO) (AID 2283457); settings: actives raise or lower the signal
How it was run: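 Testosterone synthesis is assessed in human adrenocortical H295R cells after 48 h of chemical exposure, using HPLC-MS/MS of extracted medium. Activity is fitted in both directions against DMSO control.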

[19] = read-out: catalase (CAT), CAT (gene 847); experiment: LTEA_HepaRG_CAT: Life Technologies and Expression Analysis (LTEA) Assay for catalase (CAT) using HepaRG (AID 2283452); settings: mRNA level, 48 h; actives raise or lower the signal
How it was run: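 Differentiated HepaRG cells in serum-free induction medium were dosed 48 h in duplicate, eight half-log concentrations from 100 uM in 0.5% DMSO. Transcript measured by TaqMan qRT-PCR, normalised to ACTB/GAPDH/POLR2A, fitted bidirectionally against DMSO.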

Measured: AC50

Chain of Broad substrate specificity ATP-binding cassette transporter ABCG2 (Homo sapiens) (Q9UNQ0 whole entry, looked up): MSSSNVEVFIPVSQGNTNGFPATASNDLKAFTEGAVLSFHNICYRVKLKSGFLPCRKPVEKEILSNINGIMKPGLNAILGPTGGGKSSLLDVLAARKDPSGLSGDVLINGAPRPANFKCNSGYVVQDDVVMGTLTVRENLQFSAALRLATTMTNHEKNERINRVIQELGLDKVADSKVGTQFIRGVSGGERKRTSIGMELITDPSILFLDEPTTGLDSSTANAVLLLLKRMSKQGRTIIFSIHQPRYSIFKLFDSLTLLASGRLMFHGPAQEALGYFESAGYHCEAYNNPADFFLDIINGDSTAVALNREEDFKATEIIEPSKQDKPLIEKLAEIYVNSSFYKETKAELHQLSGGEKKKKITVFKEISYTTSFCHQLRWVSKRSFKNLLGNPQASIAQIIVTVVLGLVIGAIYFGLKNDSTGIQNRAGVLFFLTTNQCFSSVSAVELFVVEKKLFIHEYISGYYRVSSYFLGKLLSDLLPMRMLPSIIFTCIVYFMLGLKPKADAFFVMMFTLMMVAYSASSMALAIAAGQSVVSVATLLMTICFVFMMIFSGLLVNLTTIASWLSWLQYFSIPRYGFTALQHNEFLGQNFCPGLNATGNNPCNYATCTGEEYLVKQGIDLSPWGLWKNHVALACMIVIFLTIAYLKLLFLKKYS

Oc1ccc(C(c2ccc(O)cc2)(C(F)(F)F)C(F)(F)F)cc1
active: [2] 0.147 µM | [5] 78.3 µM | [6] 50 µM | [7] 91.3 µM | [8] 81 µM | [14] 86.6 µM
not listed: [18] | [19]
inactive: all other assays above

CCNc1nc(NC(C)C)nc(SC)n1
active: [5] 50 µM | [6] 19.8 µM | [14] 50 µM
not listed: [2] | [7] | [10] | [19]
inactive: all other assays above

COS(=O)(=O)OC
active: [6] 25.5 µM
not listed: [18] | [19]
inactive: all other assays above

CCCCCCOC(=O)c1ccccc1C(=O)OCCCCCC
active: [6] 50 µM
not listed: [2] | [18] | [19]
inactive: all other assays above

C[C@]12CCC(=O)C=C1CC[C@@H]1[C@@H]2CC[C@]2(C)C(=O)CC[C@@H]12
active: [9] 50 µM | [11] 17.1 µM | [14] 2.67 µM | [15] 50 µM | [16] 19.7 µM | [17] 88.9 µM
not listed: [2] | [18]
inactive: all other assays above

O=S(=O)(O)C(F)(F)C(F)(F)C(F)(F)C(F)(F)F
not listed: [7] | [18] | [19]
inactive: all other assays above

Nn1cnnc1
active: [6] 50 µM
not listed: [7] | [18] | [19]
inactive: all other assays above
